Reference: PubChem BioAssay AID2451 (National Center for Advancing Translational Sciences (NCATS), 2010)
Hit rate of the full screen: of about 290,000 compounds, about 2,100 (0.72%) were called active. A call without a number means that no potency is given here. Inconclusive results (about 4%) are left out. The call rests on the fitted dose curve; in most records, active means well fitted inhibition curve with a large enough effect; inconclusive means small, poorly fitted or top-dose-only effect, or effect the other way; inactive means flat fitted curve, though single readings scatter. The sample as a whole holds a higher share of actives than the screen did.

Molecular target: Fructose-bisphosphate aldolase (Giardia intestinalis (strain ATCC 50803 / WB clone C6)) (UniProt A8B2U2)
Test: qHTS Assay for Inhibitors of Fructose-1,6-bisphosphate Aldolase from Giardia Lamblia; further: nearly all actives have a fitted effect of over 55% in size
Details: purified Giardia FBPA; series mostly up to 59.6 µM
From the text: Assay Provider: Osnat Herzberg, University of Maryland
The objective of this project is to obtain compounds that inhibit Giardia lamblia growth. G. lamblia is a human pathogen which afflicts impoverished nations; it is the most common cause of outbreaks of diarrhea in the United States. During the course of our study of potential drug targets in Giardia, we have identified the Class II (Zn2+ functions in electrophilic catalysis) fructose-1,6-bisphosphate aldolase (FBPA) as an excellent candidate for drug targeting. FBPA is a key glycolytic pathway enzyme, essential for G. lamblia survival. The human FBPA belongs to the Class I aldolases, which have a different substrate binding site structure and a radically different catalytic mechanism (employing a lysine-Schiff base intermediate). Therefore, affinity-based or mechanism-based inhibitors of the Giardia FBPA are expected not to interfere with the catalytic function of the human FBPA.
A glyceraldehyde-3-phosphate dehydrogenase/triose phosphate isomerase/NAD/arsenate coupled assay was adapted to the 1536-well HTP format for use in the primary screen. This was done by coupling it to a diaphorase/resazurin/resorufin reaction that can be monitored by fluorescence (excitation, 544 nm; emission, 590 nm). Compounds identified in this screen will be further evaluated by coupling the glycerol-3-phosphate/triose phosphate isomerase/NADH assay to a phenazine methosulfate/tetranitroblue tetrazolium color reaction. False positives due to the dehydrogenases and diaphorase inhibition will be eliminated, and selectivity assay will triage inhibitors of mammalian triose phosphate isomerase and the Class I FBPA. G. lamblia FBPA inhibitors identified by the in vitro analyses will be examined for growth inhibition of Giardia trophozoites, and for cytotoxicity in human cells.
Step,Parameter,Value,Description
1,Enzyme reagent,2 uL,40 nM FBPA
2,Compound,23 nL,3.68 nM-57.5 uM final concentration
3,Time,10 min,RT Incubation
4,Substrate/detection Reagent,2 uL,Substrate + enzyme coupling system + AmpLite Red kit
5,Time,20 min,RT Incubation
6,Detector,525 nm/598 nm (Fluorescence),ViewLux Fluorescence Read (Read 1)
1,Medium-binding black solid-bottom Kalypsys plates. FRD or Kalypsys dispenser, 2 uL of FBPA enzyme. Bottle kept at 4C.
2,Compound Library (10 mM ,1:5 dilution). Pin-transferred for a [final] range of 3.68 nM-57.5 uM.
4,FRD or Kalypsys dispenser, 2 uL of reaction mixture. Bottle kept at 4C and covered in foil to protect from light.
6,ViewLux Protocol 1194; Excitation filter wheel A (525/20 Pol; BODIPY TMR FP), Emission filter wheel B (598/25 S; BODIPY TMR FP S).
Keywords: Fructose-bisphosphate aldolase, FBPA , Giardia lamblia , Giardia, HTS, Inhibitors
Potency means the concentration at half of the fitted maximal effect.

Fructose-bisphosphate aldolase (Giardia intestinalis (strain ATCC 50803 / WB clone C6)), sequence (A8B2U2 whole entry, looked up): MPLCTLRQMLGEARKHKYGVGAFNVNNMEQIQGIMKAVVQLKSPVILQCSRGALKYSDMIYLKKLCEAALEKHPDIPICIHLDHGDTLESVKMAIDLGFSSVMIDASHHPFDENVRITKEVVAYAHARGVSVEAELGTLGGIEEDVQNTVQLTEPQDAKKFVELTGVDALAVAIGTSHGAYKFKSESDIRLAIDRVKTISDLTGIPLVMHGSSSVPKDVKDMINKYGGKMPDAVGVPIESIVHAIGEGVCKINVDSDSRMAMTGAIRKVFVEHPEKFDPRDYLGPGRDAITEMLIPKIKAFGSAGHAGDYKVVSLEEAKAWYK

Compound | Potency
COc1ccc(N=Nc2c(-c3ccc(OC)cc3)[nH]oc2=O)cc1 | 12.6 µM (active)
O=C(CSc1nc2ccc([N+](=O)[O-])cc2[nH]1)c1ccc(Cl)cc1 | inactive
Cc1cccc(C(=O)Nc2ccc(Oc3cnccn3)cc2)c1 | inactive
O=C(Nc1cccnc1Cl)c1cc(-c2ccccc2O)on1 | inactive
CCOC(=O)c1cc2cc3ccccc3cc2oc1=O | inactive
Cc1nn(-c2ccccc2)c(Cl)c1/C=C/C(=O)c1ccc(O)cc1 | inactive
COc1ccc(Cl)cc1C(=O)NNC(=O)c1nc2nc(C)cc(C)n2n1 | 17.7 µM (active)
O=C(c1cc(COc2ccc(F)cc2F)on1)N1CCOCC1 | inactive
Cc1nnc(N/N=C/c2cccs2)[nH]c1=O | inactive
COc1cccc(N(CC(=O)NCc2ccccc2)C(=O)CCC(=O)Nc2nccs2)c1 | inactive
Cc1ccc(NS(=O)(=O)c2ccc(-c3ccc(=O)[nH]n3)o2)c(C)c1 | inactive
Cc1cccc([C@@H]2[C@@H]3C(=O)N(C)C(=O)[C@@H]3[C@@H]3C(=O)Nc4ccccc4C(=O)N23)c1 | inactive
Cc1nc2ccc(NC(=O)N3CCC(c4ccccc4)C3)cc2nc1C (stereo not drawn) | inactive
Cc1cnc(NC(=O)c2ccc(Cl)nc2)s1 | inactive
C=CCn1c(SCc2ccccc2)nc2c1c(=O)[nH]c(=O)n2C | inactive
COc1ccc(-c2cn[nH]c2-c2ccc(OC)cc2)cc1 | inactive
CCc1nn(CCCC(=O)NCc2ccc(C)cc2)c(=O)c2cc3occc3n12 | inactive
Cc1[nH]c(C)c(S(=O)(=O)N2CCC(C)CC2)c1C(=O)N1CCCC1 | inactive
COc1ccc(C2=NN(C(=O)c3ccccc3C(=O)O)C(c3ccccc3O)C2)cc1 (stereo not drawn) | inactive
O=[N+]([O-])c1ccc2c(c1)Nc1nc3ccccc3nc1N2 | inactive
CCOC(OCC)c1ccc(/C=C\c2nccc(N)n2)cc1 | inactive
CCc1nc(NCCO)c(C#N)c2c1CCCC2 | inactive
COc1ccc(/C=C/C(=O)NC(=S)NN2CCCCC2c2cccnc2)cc1 (stereo not drawn) | inactive

Compound | Potency
Cc1ccc(SCC(CC(C)C)N2CCN(CCc3ccccc3)CCC2=O)cc1 (stereo not drawn) | inactive
N#Cc1ccc(C2N=C(c3ccccc3)NO2)cc1 (stereo not drawn) | inactive
Cc1cc(Cl)ccc1NC(=S)NCCCN1CCCC1=O | inactive
NS(=O)(=O)c1ccccc1NC(=O)c1c(O)c2ccccc2[nH]c1=O | inactive
CC1CCCCN1S(=O)(=O)c1ccc(C(=O)Nc2nnc(-c3cccs3)o2)cc1 (stereo not drawn) | inactive
O=[N+]([O-])c1cc([N+](=O)[O-])c2cccnc2c1O | 15.8 µM (active)
COc1ccc(-n2ncc3c(SCC(=O)NNC(C)=O)ncnc32)cc1 | inactive
CC(C)c1ccc(/C=C2\NC(=O)NC2=O)cc1 | inactive
CCN1C(=S)N[C@@H](c2cccc(C(F)(F)F)c2)C(C(=O)OC)=C1C | inactive
O=C(COc1cccc(Cl)c1)NCc1ccccc1 | inactive
Cc1cnc(NC(=O)CSc2c(Cl)cccc2Cl)s1 | inactive
CC(C)(c1ccccc1)c1ccc(OCCN2CCCC2)cc1 | 22.4 µM (active)
O=[N+]([O-])c1ccc2nc(-c3ccccn3)[nH]c2c1 | 7.92 µM (active)
CNC(=S)N/N=C/c1ccc(N2CCOCC2)s1 | 12.6 µM (active)
Oc1cc(O)c2c(c1)OC(c1ccc(O)c(O)c1)C(O)C2 (stereo not drawn) | 9.98 µM (active)
O=C(NC(=S)N1CCCCC1c1cccnc1)c1ccccc1 (stereo not drawn) | inactive
Cc1ccc(-c2nc3ccccc3[nH]c2=O)cc1 | inactive
CN1CCN(Cc2ccc(OC(F)(F)F)cc2)CC1 | inactive
CCCCc1nc(NCc2ccccc2)c(C#N)c2c1CCCC2 | inactive
CC(C)(C)c1ccc(Cn2nnc3c(=O)[nH]c(C4CCCN(C(=O)c5ccco5)C4)nc32)cc1 (stereo not drawn) | inactive
O=S(=O)(Nc1ccc2nc(-c3ccco3)[nH]c2c1)c1ccccc1 | 19.9 µM (active)
CCCCC(C(=O)NC(C)(C)C)N(Cc1ccccc1)C(=O)c1snc(C(N)=O)c1N (stereo not drawn) | inactive
COc1ccc(OCc2cc(C(=O)NCC3(C)COC3)no2)c(Cl)c1 | inactive

Compound | Potency
O=CN1CCN(C(=O)c2ccc(Br)o2)CC1 | inactive
O=C(C[n+]1cc(Br)cc2ccccc21)c1ccc(F)cc1 | inactive
COCCN(C(=S)Nc1ccccc1OC)C1CCN(C(C)C)CC1 | 15.8 µM (active)
COc1ccc(C(=O)NC(=S)N2CCCCC2c2cccnc2)cc1OC (stereo not drawn) | 3.55 µM (active)
Cc1ccc(CC2CC(=O)N(c3cc(C)ccc3C)C2=O)cc1 (stereo not drawn) | inactive
Cc1cc(C)c(NC(=O)CN2CCCCCC2)c(C)c1 | inactive
CN(C)CCN(C(=O)C1=COCCO1)c1nc2ccc(Cl)cc2s1 | inactive
COC(=O)[C@@H]1C[C@@]2(O)[C@H](O)[C@H](O)[C@H](O)C[C@H]2N1CC1CCCCC1 | inactive
COc1ccc(C(=O)NC(C)CCc2ccccc2)c(OC)c1 (stereo not drawn) | inactive
Cc1ccccc1N1CCN(CCCN2C(=O)C3CCCCN3C2=O)CC1 (stereo not drawn) | inactive
Cc1cnc(NC(=O)c2ccccn2)s1 | 7.92 µM (active)
CCN(CC)S(=O)(=O)c1ccc(-c2cn3ccc(C)cc3n2)cc1 | inactive
Oc1[nH]c2ccc(Br)cc2c1N=Nc1nn[nH]n1 | 15.8 µM (active)
Cc1cc(C)n2nc(C(=O)NC(C)(C)C)nc2n1 | inactive
O=C1c2ccccc2C(=O)N1CCOc1ccc(F)cc1 | inactive
O=[N+]([O-])c1ccc(N(CCO)Cc2ccccc2)c([N+](=O)[O-])c1 | inactive
Cc1ccc(Cl)c(OCC(=O)N2CCc3ccccc3C2)c1 | inactive
N#Cc1c(N2CCCCC2)nc(N)c2c(N)nc(SCC(=O)O)cc12 | 12.6 µM (active)
Cc1ccccc1Nc1nnc(C)c(=O)[nH]1 | inactive
CC(C)(C)c1ccc(C(=O)N2CCN(CCNC(=O)C(=O)Nc3ccc(F)cc3)CC2)cc1 | inactive
O=C(CSc1cccc[n+]1[O-])c1ccc(Cl)cc1 | inactive
O=c1o[nH]c(-c2ccccc2)c1N=Nc1c(F)cccc1Cl | inactive
